These results are taken from ChEMBL document CHEMBL2218924, “A broad activity screen in support of a chemogenomic map for kinase signalling research and drug discovery” (Biochem J, 2013).

A word on the residual activity: it is the signal under treatment as a percentage of the control signal.

For test [1], the target named is T1, Serine/threonine-protein kinase 17A (Homo sapiens) (UniProt Q9UEE5).
T1 sequence (whole entry): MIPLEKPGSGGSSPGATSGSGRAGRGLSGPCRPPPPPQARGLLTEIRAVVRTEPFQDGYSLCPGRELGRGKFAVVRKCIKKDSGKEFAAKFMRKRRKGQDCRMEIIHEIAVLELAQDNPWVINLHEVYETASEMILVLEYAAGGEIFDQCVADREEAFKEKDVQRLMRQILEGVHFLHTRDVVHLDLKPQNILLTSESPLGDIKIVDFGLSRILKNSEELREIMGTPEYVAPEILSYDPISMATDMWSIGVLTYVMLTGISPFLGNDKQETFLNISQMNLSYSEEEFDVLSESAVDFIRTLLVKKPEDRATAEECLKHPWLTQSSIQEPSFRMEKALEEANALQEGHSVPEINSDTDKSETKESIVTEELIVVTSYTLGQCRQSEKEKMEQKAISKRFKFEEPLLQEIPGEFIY
The following applies: at 10 µM.

Test [2] addresses T2, Dual specificity tyrosine-phosphorylation-regulated kinase 2 (Homo sapiens) (UniProt Q92630).
T2 sequence (whole entry): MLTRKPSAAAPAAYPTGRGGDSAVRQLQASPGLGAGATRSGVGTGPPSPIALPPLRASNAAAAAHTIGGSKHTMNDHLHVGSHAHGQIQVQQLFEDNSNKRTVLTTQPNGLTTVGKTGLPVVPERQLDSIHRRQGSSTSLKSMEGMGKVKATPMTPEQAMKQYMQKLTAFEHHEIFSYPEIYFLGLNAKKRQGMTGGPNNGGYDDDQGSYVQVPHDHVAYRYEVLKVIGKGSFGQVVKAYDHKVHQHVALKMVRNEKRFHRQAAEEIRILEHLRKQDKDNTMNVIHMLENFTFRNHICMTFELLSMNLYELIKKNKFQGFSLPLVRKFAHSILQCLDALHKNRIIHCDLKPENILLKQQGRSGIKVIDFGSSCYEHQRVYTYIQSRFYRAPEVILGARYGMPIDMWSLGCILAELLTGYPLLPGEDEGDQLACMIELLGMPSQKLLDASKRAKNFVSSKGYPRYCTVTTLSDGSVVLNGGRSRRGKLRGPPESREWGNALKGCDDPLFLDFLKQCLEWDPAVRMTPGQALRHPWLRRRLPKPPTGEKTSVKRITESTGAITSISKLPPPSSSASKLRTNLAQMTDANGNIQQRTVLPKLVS
The note with it: at 1 µM.

For test [3], the target named is T2, Dual specificity tyrosine-phosphorylation-regulated kinase 2 (Homo sapiens). The following applies: at 10 µM.
For test [4], the target named is T3, Ephrin type-A receptor 1 (Homo sapiens) (UniProt P21709).
T3 sequence (whole entry): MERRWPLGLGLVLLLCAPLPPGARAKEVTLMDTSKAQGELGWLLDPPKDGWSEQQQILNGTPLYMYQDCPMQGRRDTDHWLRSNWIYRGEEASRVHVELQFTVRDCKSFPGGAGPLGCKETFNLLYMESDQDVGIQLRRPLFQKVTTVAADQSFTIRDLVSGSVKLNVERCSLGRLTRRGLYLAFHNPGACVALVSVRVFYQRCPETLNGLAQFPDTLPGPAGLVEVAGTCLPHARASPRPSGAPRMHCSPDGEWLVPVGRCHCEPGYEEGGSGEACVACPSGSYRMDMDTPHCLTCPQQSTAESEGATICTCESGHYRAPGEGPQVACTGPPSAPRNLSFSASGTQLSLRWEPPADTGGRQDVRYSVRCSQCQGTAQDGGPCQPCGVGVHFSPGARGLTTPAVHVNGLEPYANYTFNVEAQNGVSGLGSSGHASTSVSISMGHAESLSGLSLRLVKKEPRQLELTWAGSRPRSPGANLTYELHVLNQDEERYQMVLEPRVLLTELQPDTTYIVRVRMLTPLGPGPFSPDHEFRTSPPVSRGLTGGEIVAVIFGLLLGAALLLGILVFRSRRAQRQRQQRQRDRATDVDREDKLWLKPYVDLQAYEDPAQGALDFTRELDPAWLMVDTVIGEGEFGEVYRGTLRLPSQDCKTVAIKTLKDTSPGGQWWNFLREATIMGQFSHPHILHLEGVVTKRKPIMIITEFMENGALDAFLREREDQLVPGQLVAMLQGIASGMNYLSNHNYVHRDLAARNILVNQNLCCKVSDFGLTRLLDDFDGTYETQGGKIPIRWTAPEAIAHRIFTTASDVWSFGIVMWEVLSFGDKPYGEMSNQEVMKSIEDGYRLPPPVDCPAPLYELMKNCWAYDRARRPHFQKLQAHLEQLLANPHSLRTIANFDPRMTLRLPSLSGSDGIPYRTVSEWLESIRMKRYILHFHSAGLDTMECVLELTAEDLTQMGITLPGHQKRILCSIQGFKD
The note with it: at 1 µM.

Test [5] concerns the target T3, Ephrin type-A receptor 1 (Homo sapiens). The following applies: at 10 µM.
Test [6] has as its target Ephrin type-A receptor 7 (Homo sapiens) (UniProt Q15375). The note with it: at 1 µM.
Test [7] shares this target. The following applies: at 10 µM.
In test [8] the target is T4, Ephrin type-B receptor 1 (Homo sapiens) (UniProt P54762).
T4 sequence (whole entry): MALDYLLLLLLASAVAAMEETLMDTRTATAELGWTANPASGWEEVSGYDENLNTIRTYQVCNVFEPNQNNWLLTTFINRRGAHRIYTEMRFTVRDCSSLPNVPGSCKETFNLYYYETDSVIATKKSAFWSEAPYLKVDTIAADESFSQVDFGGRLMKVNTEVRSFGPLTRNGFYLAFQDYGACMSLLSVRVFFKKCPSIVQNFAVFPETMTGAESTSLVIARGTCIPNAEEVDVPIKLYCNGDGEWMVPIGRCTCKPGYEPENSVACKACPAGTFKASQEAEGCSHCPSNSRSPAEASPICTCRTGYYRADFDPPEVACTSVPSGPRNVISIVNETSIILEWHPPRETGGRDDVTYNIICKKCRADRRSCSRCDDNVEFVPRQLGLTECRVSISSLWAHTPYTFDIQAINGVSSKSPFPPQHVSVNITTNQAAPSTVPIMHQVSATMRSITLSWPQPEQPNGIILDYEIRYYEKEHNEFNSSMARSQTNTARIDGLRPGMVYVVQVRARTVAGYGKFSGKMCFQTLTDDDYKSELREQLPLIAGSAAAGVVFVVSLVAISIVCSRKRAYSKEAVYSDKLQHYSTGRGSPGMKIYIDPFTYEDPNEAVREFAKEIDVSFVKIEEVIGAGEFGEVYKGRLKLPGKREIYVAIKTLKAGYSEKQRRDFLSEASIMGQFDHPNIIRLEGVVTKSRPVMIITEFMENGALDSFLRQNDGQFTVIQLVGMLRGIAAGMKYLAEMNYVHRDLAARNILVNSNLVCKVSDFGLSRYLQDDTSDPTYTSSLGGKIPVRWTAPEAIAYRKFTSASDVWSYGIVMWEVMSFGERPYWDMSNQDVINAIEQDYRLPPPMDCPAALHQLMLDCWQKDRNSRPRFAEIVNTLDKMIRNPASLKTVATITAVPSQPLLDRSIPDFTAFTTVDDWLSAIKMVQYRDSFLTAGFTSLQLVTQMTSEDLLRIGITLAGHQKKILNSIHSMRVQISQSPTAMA
The note with it: at 1 µM.

The target in test [9] is Ephrin type-A receptor 2 (Homo sapiens) (UniProt P29317). The note with it: at 1 µM.
Ephrin type-A receptor 2 (Homo sapiens), sequence (P29317 whole entry): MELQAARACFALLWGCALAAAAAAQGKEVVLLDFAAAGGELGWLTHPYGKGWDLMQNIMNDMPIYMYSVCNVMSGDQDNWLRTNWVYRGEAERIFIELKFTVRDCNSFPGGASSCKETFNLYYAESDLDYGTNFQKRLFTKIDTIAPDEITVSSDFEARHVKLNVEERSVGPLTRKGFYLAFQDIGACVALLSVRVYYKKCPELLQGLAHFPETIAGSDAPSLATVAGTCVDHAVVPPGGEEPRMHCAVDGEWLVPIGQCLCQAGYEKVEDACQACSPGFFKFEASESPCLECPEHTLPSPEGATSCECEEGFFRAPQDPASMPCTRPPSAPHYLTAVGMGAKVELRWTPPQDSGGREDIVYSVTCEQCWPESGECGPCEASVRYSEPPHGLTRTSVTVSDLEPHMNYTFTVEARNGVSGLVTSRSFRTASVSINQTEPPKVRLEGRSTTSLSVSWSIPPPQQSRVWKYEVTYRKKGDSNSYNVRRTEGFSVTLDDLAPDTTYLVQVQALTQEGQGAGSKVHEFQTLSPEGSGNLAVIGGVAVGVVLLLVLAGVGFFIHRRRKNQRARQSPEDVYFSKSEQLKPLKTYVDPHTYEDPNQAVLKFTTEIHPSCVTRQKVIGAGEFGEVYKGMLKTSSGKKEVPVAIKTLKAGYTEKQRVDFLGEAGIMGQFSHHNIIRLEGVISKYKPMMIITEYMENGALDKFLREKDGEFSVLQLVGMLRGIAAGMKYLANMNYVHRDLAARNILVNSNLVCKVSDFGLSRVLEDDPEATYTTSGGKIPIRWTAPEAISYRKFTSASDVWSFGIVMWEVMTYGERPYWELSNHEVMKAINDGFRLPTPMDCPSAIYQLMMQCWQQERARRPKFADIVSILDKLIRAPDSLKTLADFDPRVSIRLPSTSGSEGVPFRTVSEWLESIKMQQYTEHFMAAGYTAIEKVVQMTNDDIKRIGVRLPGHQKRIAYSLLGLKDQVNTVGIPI
Test [10] has the same target. The following applies: at 10 µM.
Test [11] addresses T5, Ephrin type-A receptor 3 (Homo sapiens) (UniProt P29320).
T5 sequence (whole entry): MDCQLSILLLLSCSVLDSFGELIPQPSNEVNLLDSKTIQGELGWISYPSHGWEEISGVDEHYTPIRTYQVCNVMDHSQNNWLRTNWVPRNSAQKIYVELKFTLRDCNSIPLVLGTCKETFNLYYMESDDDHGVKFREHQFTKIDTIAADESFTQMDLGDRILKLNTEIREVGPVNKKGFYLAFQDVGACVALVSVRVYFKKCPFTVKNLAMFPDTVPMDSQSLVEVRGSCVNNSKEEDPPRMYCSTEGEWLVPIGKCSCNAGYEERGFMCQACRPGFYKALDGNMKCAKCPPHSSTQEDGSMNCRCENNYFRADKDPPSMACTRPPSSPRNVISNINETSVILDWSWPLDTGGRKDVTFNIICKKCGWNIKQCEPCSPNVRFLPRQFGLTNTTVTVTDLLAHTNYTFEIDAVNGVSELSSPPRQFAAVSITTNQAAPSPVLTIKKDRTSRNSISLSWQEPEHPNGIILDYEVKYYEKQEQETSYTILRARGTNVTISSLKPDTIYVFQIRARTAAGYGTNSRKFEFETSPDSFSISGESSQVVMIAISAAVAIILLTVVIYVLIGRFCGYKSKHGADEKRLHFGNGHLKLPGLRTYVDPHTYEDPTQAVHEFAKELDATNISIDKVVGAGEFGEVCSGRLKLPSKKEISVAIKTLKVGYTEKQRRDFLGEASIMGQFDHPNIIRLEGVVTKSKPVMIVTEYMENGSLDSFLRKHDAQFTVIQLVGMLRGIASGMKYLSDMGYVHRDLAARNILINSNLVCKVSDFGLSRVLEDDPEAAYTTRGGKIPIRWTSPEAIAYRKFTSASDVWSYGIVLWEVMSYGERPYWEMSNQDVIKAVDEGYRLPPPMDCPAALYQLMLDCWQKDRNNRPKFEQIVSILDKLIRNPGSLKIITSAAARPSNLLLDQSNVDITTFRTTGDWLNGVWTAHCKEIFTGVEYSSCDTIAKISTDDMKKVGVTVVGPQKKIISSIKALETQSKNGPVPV
The following applies: at 1 µM.

In test [12] the target is T5, Ephrin type-A receptor 3 (Homo sapiens). The following applies: at 10 µM.
Test [13] has as its target Ephrin type-A receptor 4 (Homo sapiens) (UniProt P54764). The following applies: at 1 µM.
Test [14] shares this target. The following applies: at 10 µM.
For test [15], the target named is Ephrin type-A receptor 5 (Homo sapiens) (UniProt P54756). The following applies: at 1 µM.
Ephrin type-A receptor 5 (Homo sapiens), sequence (P54756 whole entry): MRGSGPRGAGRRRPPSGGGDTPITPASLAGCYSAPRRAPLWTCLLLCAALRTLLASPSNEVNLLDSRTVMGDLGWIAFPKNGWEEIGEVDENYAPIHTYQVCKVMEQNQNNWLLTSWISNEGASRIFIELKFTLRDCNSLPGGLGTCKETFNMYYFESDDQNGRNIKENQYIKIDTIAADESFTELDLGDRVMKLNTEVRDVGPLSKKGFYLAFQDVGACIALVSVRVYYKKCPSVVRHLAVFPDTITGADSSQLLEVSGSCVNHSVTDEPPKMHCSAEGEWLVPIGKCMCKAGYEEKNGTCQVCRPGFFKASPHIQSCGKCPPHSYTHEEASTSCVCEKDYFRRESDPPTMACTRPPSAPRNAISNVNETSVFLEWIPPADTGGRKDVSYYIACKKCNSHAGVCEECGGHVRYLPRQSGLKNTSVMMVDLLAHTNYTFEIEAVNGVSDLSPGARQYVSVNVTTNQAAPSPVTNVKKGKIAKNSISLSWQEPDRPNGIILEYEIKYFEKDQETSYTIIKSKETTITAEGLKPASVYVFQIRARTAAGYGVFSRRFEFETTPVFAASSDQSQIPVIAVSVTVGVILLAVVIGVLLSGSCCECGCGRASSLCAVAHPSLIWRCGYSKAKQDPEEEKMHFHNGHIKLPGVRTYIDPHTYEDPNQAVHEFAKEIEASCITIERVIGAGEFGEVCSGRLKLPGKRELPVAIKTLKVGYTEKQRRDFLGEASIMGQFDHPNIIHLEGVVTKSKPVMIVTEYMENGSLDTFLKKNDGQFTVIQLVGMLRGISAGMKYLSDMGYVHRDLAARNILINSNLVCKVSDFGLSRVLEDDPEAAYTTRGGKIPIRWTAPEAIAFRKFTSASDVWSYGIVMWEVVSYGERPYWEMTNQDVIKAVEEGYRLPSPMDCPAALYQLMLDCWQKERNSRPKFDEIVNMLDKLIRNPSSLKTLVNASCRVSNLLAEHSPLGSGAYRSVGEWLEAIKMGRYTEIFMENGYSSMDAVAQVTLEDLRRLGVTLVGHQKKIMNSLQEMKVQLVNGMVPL
Test [16] has the same target. The following applies: at 10 µM.
The target in test [17] is T6, Ephrin type-A receptor 8 (Homo sapiens) (UniProt P29322).
T6 sequence (whole entry): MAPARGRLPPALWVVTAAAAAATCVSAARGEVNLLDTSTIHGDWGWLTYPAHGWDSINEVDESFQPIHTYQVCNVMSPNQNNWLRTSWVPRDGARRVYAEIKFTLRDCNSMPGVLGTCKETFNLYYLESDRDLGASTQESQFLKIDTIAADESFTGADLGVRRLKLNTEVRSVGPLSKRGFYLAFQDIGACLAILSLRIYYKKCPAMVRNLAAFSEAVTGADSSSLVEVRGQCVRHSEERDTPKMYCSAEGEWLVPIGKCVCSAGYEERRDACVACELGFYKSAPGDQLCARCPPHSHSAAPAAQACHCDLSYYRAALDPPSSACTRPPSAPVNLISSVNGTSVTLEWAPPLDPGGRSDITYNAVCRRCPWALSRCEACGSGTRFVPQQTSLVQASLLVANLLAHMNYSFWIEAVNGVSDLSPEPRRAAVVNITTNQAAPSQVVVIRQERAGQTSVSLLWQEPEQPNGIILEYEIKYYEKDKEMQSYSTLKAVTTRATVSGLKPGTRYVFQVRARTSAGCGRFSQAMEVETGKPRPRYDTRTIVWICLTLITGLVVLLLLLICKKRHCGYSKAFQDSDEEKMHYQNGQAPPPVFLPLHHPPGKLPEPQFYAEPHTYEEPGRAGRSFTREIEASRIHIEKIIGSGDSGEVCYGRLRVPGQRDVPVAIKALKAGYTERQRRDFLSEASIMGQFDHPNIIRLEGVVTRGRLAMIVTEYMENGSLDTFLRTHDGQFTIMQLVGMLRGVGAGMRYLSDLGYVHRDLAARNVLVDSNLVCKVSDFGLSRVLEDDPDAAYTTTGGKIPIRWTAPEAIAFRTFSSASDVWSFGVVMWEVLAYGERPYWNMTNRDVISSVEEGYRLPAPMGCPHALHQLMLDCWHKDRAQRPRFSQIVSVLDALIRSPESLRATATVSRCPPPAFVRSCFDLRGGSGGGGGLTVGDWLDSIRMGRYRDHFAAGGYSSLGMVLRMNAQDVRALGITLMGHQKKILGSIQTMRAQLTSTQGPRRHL
The note with it: at 1 µM.

The target in test [18] is T6, Ephrin type-A receptor 8 (Homo sapiens). The following applies: at 10 µM.

Ephrin type-A receptor 7 (Homo sapiens), sequence (Q15375 28-998 limits assumed): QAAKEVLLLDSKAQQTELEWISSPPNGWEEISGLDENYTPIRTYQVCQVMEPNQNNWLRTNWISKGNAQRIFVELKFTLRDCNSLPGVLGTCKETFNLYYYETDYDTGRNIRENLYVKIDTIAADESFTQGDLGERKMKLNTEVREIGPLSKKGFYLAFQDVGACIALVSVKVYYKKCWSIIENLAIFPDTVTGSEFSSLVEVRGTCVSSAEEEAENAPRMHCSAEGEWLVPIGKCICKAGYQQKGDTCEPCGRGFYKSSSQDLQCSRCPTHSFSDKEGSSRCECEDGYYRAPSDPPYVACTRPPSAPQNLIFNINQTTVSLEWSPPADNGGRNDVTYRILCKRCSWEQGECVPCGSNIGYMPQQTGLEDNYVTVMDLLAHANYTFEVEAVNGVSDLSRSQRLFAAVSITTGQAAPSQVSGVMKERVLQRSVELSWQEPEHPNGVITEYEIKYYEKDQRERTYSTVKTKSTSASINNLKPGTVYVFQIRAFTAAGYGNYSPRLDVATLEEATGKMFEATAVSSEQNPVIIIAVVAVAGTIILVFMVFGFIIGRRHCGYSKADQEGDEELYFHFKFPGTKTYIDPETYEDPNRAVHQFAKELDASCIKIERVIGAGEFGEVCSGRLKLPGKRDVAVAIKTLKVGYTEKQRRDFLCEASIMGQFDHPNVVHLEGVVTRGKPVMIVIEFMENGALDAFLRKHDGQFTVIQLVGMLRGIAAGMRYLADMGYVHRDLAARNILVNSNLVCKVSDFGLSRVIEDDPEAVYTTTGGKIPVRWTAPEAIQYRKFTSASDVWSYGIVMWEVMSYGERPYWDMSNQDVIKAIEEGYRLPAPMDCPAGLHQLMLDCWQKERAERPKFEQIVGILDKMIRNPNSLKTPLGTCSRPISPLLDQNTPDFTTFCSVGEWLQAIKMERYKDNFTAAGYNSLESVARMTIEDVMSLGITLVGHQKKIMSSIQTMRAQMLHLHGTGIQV
Ephrin type-A receptor 4 (Homo sapiens), sequence (P54764 whole entry): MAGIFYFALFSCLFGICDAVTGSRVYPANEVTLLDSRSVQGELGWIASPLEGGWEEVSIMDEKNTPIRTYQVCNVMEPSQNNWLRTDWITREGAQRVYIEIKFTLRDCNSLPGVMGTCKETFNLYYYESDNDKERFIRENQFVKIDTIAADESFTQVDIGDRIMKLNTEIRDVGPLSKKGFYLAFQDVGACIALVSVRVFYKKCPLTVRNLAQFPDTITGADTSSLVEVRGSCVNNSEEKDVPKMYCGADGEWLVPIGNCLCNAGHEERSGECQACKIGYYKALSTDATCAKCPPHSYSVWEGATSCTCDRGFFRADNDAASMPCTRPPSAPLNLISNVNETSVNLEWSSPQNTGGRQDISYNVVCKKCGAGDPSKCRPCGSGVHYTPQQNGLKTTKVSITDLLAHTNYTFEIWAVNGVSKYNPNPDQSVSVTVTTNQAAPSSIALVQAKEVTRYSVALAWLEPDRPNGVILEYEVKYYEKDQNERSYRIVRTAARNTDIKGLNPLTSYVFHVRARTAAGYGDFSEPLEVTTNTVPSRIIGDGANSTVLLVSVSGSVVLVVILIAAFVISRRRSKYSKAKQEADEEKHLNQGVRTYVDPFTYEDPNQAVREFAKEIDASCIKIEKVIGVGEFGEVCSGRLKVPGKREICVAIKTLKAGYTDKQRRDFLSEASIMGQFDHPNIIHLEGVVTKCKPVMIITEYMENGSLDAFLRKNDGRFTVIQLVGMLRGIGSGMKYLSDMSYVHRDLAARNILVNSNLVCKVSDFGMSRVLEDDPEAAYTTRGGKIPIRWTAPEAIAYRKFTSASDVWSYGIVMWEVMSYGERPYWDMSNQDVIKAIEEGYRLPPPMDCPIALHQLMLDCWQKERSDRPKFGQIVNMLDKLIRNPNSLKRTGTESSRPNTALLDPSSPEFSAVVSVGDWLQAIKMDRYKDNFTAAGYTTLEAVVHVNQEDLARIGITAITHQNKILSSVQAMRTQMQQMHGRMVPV

Consider `c1ccc(-c2n[nH]c3c2oc2ccccc23)cc1`, for which the residual activity in test [1] turned out to be 5%; in test [2] it was 83%; in test [3], 71%; in test [4], 98%; in [5] it was 99%; in test [6], 96%. Besides, the residual activity in [7] stood at 78%; in test [8] it was 99%.

Take `Oc1ccc(Nc2nc(-c3ccc(Cl)cc3)cs2)cc1`: the residual activity in [1] amounted to 96%; in test [2], 104%; in [3], 93%; in test [4], 95%; in test [5], 63%; in test [9] it was 88%. Moreover, the residual activity in test [10] amounted to 113%; in test [11] it was 107%; in [12], 111%; in [13] it was 113%; in test [14], 103%; in test [15], 112%. Also, the residual activity in test [16] stood at 86%; in test [6], 105%; in test [7], 102%; in test [17], 99%; in test [18] it was 96%; in test [8] it was 108%.
